Assay outcomes (PubChem)
Rows were chosen to be rich in hits. Some 2.9% of all compounds tested hit in one or more screens of this group.
Vif inh: blocks HIV Vif function. HEK293T cells, Vif self-association by quenched fluorescence, imaging, 24 h. inhibition, % at 7.49 µM. 0.35% of 340,000 active. AID 602346; in the data active = inhibition above about 50%, passing the limit was not always enough; inconclusive = no clear call, values can overlap the other calls; inactive = below about 31%
MITF act: increases MITF-driven TRPM1 promoter luciferase signal | SK-MEL-5 TRPM1-promoter luciferase, 24 h; % of positive control, neutral wells = 0 | activation, % at 12.5 µM | 0.75% of 300,000 active;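 active = mean activation of at least 80% with every replicate also reaching 80%; inconclusive = mean reaches 80% but some replicate falls short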
PvdQ acylase: blocks Pseudomonas aeruginosa PvdQ acylase activity. purified PvdQ acylase, fluorescence plate reader. inhibition, % at 10 µM. 0.063% of 340,000 active. AID 488965; in the data active = inhibition above about 30%, passing the limit was not always enough; inconclusive = no clear call, values can overlap the other calls
Wnt bcat act: activates Wnt/beta-catenin signaling in a reporter cell assay; activator, plate reader; activation, % at 9.35 µM; 1.2% of 300,000 active; AID 743398; in the data active = activation above about 30%, passing the limit was not always enough; inconclusive = no clear call, values can overlap the other calls
esBAF inh: SWI/SNF esBAF complex inhibition | mouse ES cells, Bmi1-luciferase knock-in reporter, 24 h; 100% = twice the neutral-well signal | reporter increase, % at 12.5 µM | 2% of 350,000 active | AID 602393; in the data active = activation above about 40%; inconclusive = no clear call, values can overlap the other calls;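 note: a rise in the Bmi1 reporter signal indicates esBAF inhibition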
N-glyco inh: blocks N-linked glycosylation in D54 reporter cells. reporter increase, % at 12.5 µM. D54 ERlucT glycosylation luciferase reporter, 24 h; percent of 100 nM tunicamycin response. AID 588692. 0.23% of 360,000 active;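 active = mean luciferase reporter signal, scaled so untreated is 0 and the glycosylation-blocking control 100, at or above a set limit in every replicate; inconclusive = mean reaches the limit but not every replicate does; inactive = mean below the limit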;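 note: luciferase carries N-glycosylation sites so blocking glycosylation raises the light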
Large screens that a line does not name were inactive.

O=C(Nc1c(C(=O)Nc2cccc(F)c2)oc2ccccc12)c1ccc2c(c1)OCO2	none (no result: Vif inh, Wnt bcat act)
COC(=O)[C@H](CCSC)NC(=O)c1cccnc1SC	Wnt bcat act 36 (no result: MITF act, esBAF inh)
O=C(c1scc2c1CCCC2)N1CCCCC1	none
Cc1ccsc1/C=N/Nc1nc2ccccc2s1	Wnt bcat act 61.0 (no result: Vif inh, esBAF inh)
CC(C)NC(=O)N(C)C[C@H]1Oc2c(NC(=O)Nc3ccc(F)cc3)cccc2C(=O)N([C@H](C)CO)C[C@H]1C	none (no result: Vif inh, MITF act, PvdQ acylase, Wnt bcat act, N-glyco inh)
COc1ccc(CCNC(=O)CN2C(=O)c3ccccc3C2=O)cc1	none (no result: Wnt bcat act)
C[C@H](CO)N1C[C@H](C)[C@@H](CN(C)C(=O)Nc2ccc3c(c2)OCO3)Oc2ncc(C#CC3(O)CCCC3)cc2C1=O	esBAF inh 60 (no result: Vif inh, MITF act, PvdQ acylase, Wnt bcat act, N-glyco inh)
COc1ccc(Oc2ncnc3sccc23)cc1	MITF act 88.4, esBAF inh 45.1
S=C(Nc1ccccc1)Nc1ccccn1	none (no result: MITF act, PvdQ acylase)
Cc1ccc(N2CN(CCC3=CCCCC3)CNC2=S)cc1	Wnt bcat act 49 (no result: MITF act)
Cc1ccc(OC(=O)Nc2ccccc2)cc1	MITF act inconclusive, esBAF inh 50.4
Cc1cccnc1Nc1nc(-c2ccc(O)cc2)cs1	MITF act 101.2, esBAF inh 57.7 (no result: Vif inh, Wnt bcat act)
COCc1nc2oc3ccc(C)cc3c(=O)c2cc1C(=O)OC	MITF act 91.2
COc1ccc(CCNC(=O)NC23CC4CC(CC(C4)C2)C3)cc1	Vif inh inconclusive
Cn1c2ccccc2c2ncn(CCC3=CCCCC3)c(=O)c21	esBAF inh 74.4 (no result: MITF act, Wnt bcat act)
C[C@@H]1CN([C@H](C)CO)C(=O)Cc2cc(NS(=O)(=O)c3ccccc3)ccc2O[C@@H]1CN(C)S(C)(=O)=O	none (no result: Vif inh, MITF act, PvdQ acylase, Wnt bcat act, N-glyco inh)
O=C(C[C@@H]1C=C[C@H](NC(=O)Nc2ccc3c(c2)OCO3)[C@@H](CO)O1)NCc1ccc(F)cc1	none (no result: Vif inh, MITF act, PvdQ acylase, Wnt bcat act, N-glyco inh)
COC(=O)N1C(=O)[C@](c2ccc(Cl)cc2)(C(C)C)N1C(=O)OC	Vif inh 51
c1ccc(-c2ccccc2-c2nc(-c3cccnc3)no2)cc1	none (no result: Vif inh, Wnt bcat act)
O=C(NCCO)c1cccc(Cl)c1	none (no result: MITF act, Wnt bcat act)
CCCOc1ccc(-c2c(=O)n(O)c3ccccc3[n+]2[O-])cc1	esBAF inh 49.8 (no result: MITF act)
COc1cc(NC(=O)C(C)C)ccc1NC(=O)c1ccco1	MITF act 91
C[C@@H]1CN([C@@H](C)CO)C(=O)c2cc(-c3cccc(C#N)c3)cnc2O[C@@H]1CN(C)C(=O)C1CCC1	none (no result: Vif inh, MITF act, PvdQ acylase, Wnt bcat act, N-glyco inh)
CCNC(=O)c1ccc(CSc2nc3ccccc3s2)cc1	none (no result: esBAF inh)
COc1cc(NC(=O)COc2ccccc2)ccc1NC(=O)c1ccco1	Vif inh 66
CN(C)c1ccc(NC(=O)C(=O)C2C(=O)Nc3ccccc32)cc1 (stereo unspecified)	Wnt bcat act 44
C=CCSc1nc2c(cnn2-c2ccccc2)c(=O)n1N	Wnt bcat act 56 (no result: MITF act, PvdQ acylase, esBAF inh)
C[C@H](CO)N1C[C@H](C)[C@@H](CN(C)C(=O)Nc2ccc(C(F)(F)F)cc2)OCCCC[C@H](C)Oc2ccc(NC(=O)Nc3cccc4ccccc34)cc2C1=O	none (no result: Vif inh, MITF act, PvdQ acylase, Wnt bcat act, N-glyco inh)
COc1ccc(-c2cc(-c3ccc(Cl)cc3)n[nH]2)c(O)c1	MITF act 122, Wnt bcat act 41 (no result: esBAF inh)
Nc1c(C(=O)O)sc2nc3c(cc12)CCCC3	none (no result: MITF act, PvdQ acylase, esBAF inh)
CCOC(=O)Nc1ccc(NCc2ccc(F)cc2)nc1N	Vif inh active
CO[C@@H]1CN(C)C(=O)c2cc(NC(=O)c3cccc(F)c3)ccc2OC[C@H](C)N(C)C[C@H]1C	none (no result: Vif inh, MITF act, PvdQ acylase, Wnt bcat act, N-glyco inh)
CCCCn1c(N)c(N(CCOC)C(=O)c2cc(CC)c(C)s2)c(=O)[nH]c1=O	none
C[C@@H]1CN([C@H](C)CO)C(=O)c2cccc(NC(=O)C3CCOCC3)c2O[C@H]1CN(C)Cc1ccc(Oc2ccccc2)cc1	none (no result: Vif inh, MITF act, PvdQ acylase, Wnt bcat act, N-glyco inh)
COC(CNC(=O)c1ccc2c3c(onc13)-c1ccccc1C2=O)OC	Wnt bcat act 71 (no result: MITF act, esBAF inh)
CCCC(=O)Nc1nnc(/C=C/c2ccccc2)s1	none
Cc1nc2ccc(NC(=O)c3cncc(Br)c3)cc2s1	MITF act 92
